High-throughput results as filed in PubChem BioAssay.
CHX counter – counter-screen hit for Shiga toxin inhibitors, cycloheximide; cell reporter, cycloheximide protein synthesis inhibition counterscreen; max response, %; actives 12% (n = 300,000); in the data active means max response mostly above about 13%, no sharp cut-off; inactive means mostly below about 14%; further: read at 38.3 µM for the half of the compounds with a filed dose; 0% is about no effect
Shiga toxin inh – blocks Shiga toxin action in Vero cells; AID 2315; Vero cells, Shiga toxin protein synthesis inhibition reporter; inhibition, % at 38.7 µM; actives 9.2% (n = 290,000); in the data active means inhibition mostly above about 28%, no sharp cut-off; inactive means mostly below about 43%; further: 0% is about no effect
HCV inhibitor – blocks hepatitis C virus; Potency, µM (doses to about 41.8 µM), for the others: at the top dose activity change, negative = inhibition, most hits filed as inhibitors; actives 3.4% (n = 340,000); Huh7.5.1 HCVcc-Cre infection, luciferase reporter, 44 h; AID 651820; further: potency means the concentration at half of the fitted maximal effect; on the % scale 0 is the no-effect control and ±100 the full control effect
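After 44 h co-culture of compound, cells and HCVcc-Cre (~0.5 moi), substrate is added for 15 min at room temperature and luciferase measured over 15 sec. Cells were seeded at 1,000/well and pre-cultured 4 h.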
AMA1 RON2 block – AMA1-RON2 (P. falciparum) interaction inhibition; AlphaScreen AMA1-biotinylated RON2 peptide binding; Potency, µM (top dose mostly 58.2 µM), for inactives: at the top dose activity change, negative = inhibition, usual class: inhibitors; actives 0.2% (n = 360,000); AID 720542;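 further: potency means the concentration at half of the fitted maximal effect; 0% = vehicle wells and -100% = peptide control; nearly all actives have a fitted effect of over 45% in size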
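AMA1 (3D7) with his tag at 25 nM final met compounds first, then biotinylated RON2 peptide at 25 nM; detection used donor plus acceptor beads, 10 µg/mL apiece, read by AlphaScreen after 30 min at room temperature.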
Pf growth 96h – P. falciparum growth inhibition at 96 hour, primary screen for plastid delayed-death inhibitors; P. falciparum luciferase reporter growth, 96 h; Potency, µM (titrated, usually from 28.7 µM), without a hit: at the top dose activity change, negative = inhibition, hits mostly inhibitors; actives 6.9% (n = 320,000); AID 504834; further: potency means the concentration at half of the fitted maximal effect; on the % scale 0 is the no-effect control and ±100 the full control effect
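Luminescence readout: decreased luciferase signal marks inhibited growth of reporter-expressing P. falciparum in infected red cells (2% hematocrit, 0.05% parasitemia final), exposed to compound two generations (96 h, 37 C, 5% CO2).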
Pf growth 48h – P. falciparum growth inhibition at 48 hours (one generation) | P. falciparum luciferase growth in erythrocytes, 48 h | Potency, µM (series often up to 28.7 µM), for inactives: at the top dose activity change, negative = inhibition, hits mostly inhibitors | actives 5.9% (n = 310,000); further: potency means the concentration at half of the fitted maximal effect; on the % scale 0 is the no-effect control and ±100 the full control effect
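First compound was added to culture medium, then infected red cells at 0.1% parasitemia and 2% hematocrit (final). After incubation at 37 C under 5% CO2, luciferase detection reagent was dispensed and light output recorded.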
Starred values were filed as active, the others as inactive; ? = inconclusive; . = no result shown. The list is not random: actives were taken first. Their share in the collection is about 21%. Unless noted, the call rests on the fitted dose curve; in most records, active means well fitted curve in the direction sought with a large enough effect; inconclusive means small, poorly fitted or top-dose-only effect, or another doubt; inactive means no such curve, though single readings can be large; an effect the other way counts as inactive or inconclusive.

SMILES	CHX counter	Shiga toxin inh	HCV inhibitor	AMA1 RON2 block	Pf growth 96h	Pf growth 48h
O=C(CSc1nc(O)c(C2CCCCC2)c(=O)[nH]1)NCC1CCCO1 (stereo unspecified)	29.0*	66.3*	8.4%	1.6%	32.5%	?
O=C(c1cccc(C(F)(F)F)c1)N1CCN(CCc2ccccc2)CC1	-1.3	-1.6	1.8%	-3.5%	25.4%	?
COc1ccc(C(=O)Nn2cnc3scc(-c4cccs4)c3c2=O)c(O)c1	30.8*	116.3*	6.6%	8.3%	-27.4%	137.0%
CC(C)(C)n1ncc2c(=O)n(CC(=O)N3CCCc4ccccc43)cnc21	-3.1	17.8	6.8%	0.3%	1.85µM*	-1.5%
CCCN(c1ccccc1F)S(=O)(=O)c1cc(-c2cc(C)no2)ccc1OC	7.4	-4.5	?	-11.0%	14.7µM*	?
O=C(CNc1ccc(Br)cc1)Nc1cccc(S(=O)(=O)N2CCCC2)c1	.	.	?	-3.2%	-51.3%	-85.0%
Clc1ccc(-c2cn(-c3nc4ccccc4s3)nn2)cc1	.	.	.	-0.8%	.	.
COc1ccc(C(=O)NCc2ccc(-c3nc4ccccc4s3)cc2)cc1	44.3*	43.8	-8.5%	2.6%	34.9%	78.8%
CCOc1ccc(N(CC(=O)Nc2ccc(C)c(C)c2)S(C)(=O)=O)cc1	78.0*	106.7*	8.1%	5.8%	9.8%	121.7%
CC(C)Sc1ncnc2[nH]ncc12	.	.	6.7%	0.0%	.	.
CC(C)C1N(C(=O)N2CCOCC2)CCN1S(=O)(=O)c1ccccc1 (stereo unspecified)	-1.5	-4.0	1.6%	14.5%	6.0%	11.6%
COc1ccc(N2CCN(C(=O)c3ccc(CNS(=O)(=O)c4cc(C)ccc4C)cc3)CC2)cc1	3.3	5.8	?	-28.2%	-1.4%	-3.9%
CCCn1c(=O)c(C(=O)NNC(=O)c2ccccc2Cl)c(O)c2ccccc21	1.4	-8.7	-17.1%	61.3%	9.3%	20.1%
O=C(NCCc1ccccc1)c1cc(-c2ccncc2)nc2ccc(S(=O)(=O)N3CCOCC3)cc12	5.3	-9.2	?	-0.1%	-1.5%	-18.7%
Cc1ccc(NCc2nc3ccccc3n2C)cc1	48.6*	95.0*	-15.4%	13.6%	?	155.0%
CSc1cccc(NC(=O)c2ccc(NC3=NC4CS(=O)(=O)CC4S3)cc2)c1 (stereo unspecified)	-3.3	-2.8	8.5%	49.5%	7.4%	37.4%
Cc1c(Cl)cccc1NC(=S)N1CCN(S(=O)(=O)c2cccs2)CC1	-1.3	5.2	-9.5%	1.3%	?	1.85µM*
CCOC(=O)NC1(Nc2ccc(C)cc2)Oc2ccccc2O1	55.1*	46.4*	?	-6.9%	?	-2.0%
COc1ccc(Cn2nnnc2CN2CCc3ccccc32)cc1	-0.4	-21.6	4.9%	0.0%	.	-18.3%
c1ccc2c(Nc3nc4c(s3)CCCC4)cccc2c1	45.1*	111.9*	?	-2.4%	150.8%	-4.6%
CCN(CC(=O)NCc1ccc(F)cc1)C(=O)CCNS(=O)(=O)c1cccc(C)c1	.	.	1.4%	-8.3%	-18.9%	?
CC(=O)c1cccc(-c2ccnc3c2CC(C(=O)Nc2cccc(NS(C)(=O)=O)c2)O3)c1 (stereo unspecified)	.	.	.	-0.9%	.	.
C/C(=N\NC(=O)c1cc(-c2cccs2)nc2ccccc12)c1ccccn1	8.0	-3.3	0.562µM*	-32.4%	?	?
O=C(/C=C/c1ccc(OCCCF)cc1)Nc1ccnc(-c2ccncc2)n1	13.9	43.8	?	-4.6%	13.1µM*	13.1µM*
COc1ccc(CCNC(=O)c2ccc(N(C)S(=O)(=O)c3ccc(C)cc3)cc2)cc1OC	5.9	-7.1	10µM*	-13.5%	-9.0%	?
CC(=O)Nc1cccc(-c2cc(-c3c(Cl)cccc3Cl)no2)c1	-2.9	4.3	?	-5.0%	-18.2%	?
CCCN1CCC(=O)N([C@H](CSc2ccccc2)c2ccccc2)CC1	24.1*	19.1	-16.6%	-4.6%	?	?
